# Compound activity (PubChem BioAssay)
# The list is not random: actives were taken first. Their share in the collection is about 3%.
# Nrf2 activator: Nrf2 pathway activation; AREc32 ARE-luciferase reporter (MCF7-derived line), luminescence, 24 h; Potency, µM (top dose mostly 46.1 µM), inactives show at the top dose activation, hits mostly activators; hit rate 0.31% among 410,000; AID 624171; note: % of control where 0% means no effect; nearly all actives have a fitted effect of over 65% in size
#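 Nrf2 activation is followed as ARE-luciferase induction in the AREc32 line after one day of compound treatment; luminescence is read with Steady-Glo.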
# A549 viability: A549 cytotoxicity, counter-screen for Nrf2 inhibitors; A549 ARE-Fluc cells, CellTiter-Fluor viability, 18-24 h; hit rate 0.16% among 390,000; Potency, µM (titrated, usually from 46 µM), for the others: at the top dose activity change, negative = cytotoxicity, actives largely listed as inhibitors; AID 504648; note: % is set by controls: 0 for no effect and ±100 for the full control effect
#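 A549 ARE_Fluc cells in 5% FBS OPTI-MEM were exposed to compounds in concentration-response for 18-24 h at 37 deg C. Viability was read by CellTiter-Fluor fluorescence (Ex 405/Em 525) after 30 min, before the luciferase read.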
# rTrxR1 inhibitor: blocks rat thioredoxin reductase 1; hit rate 1% among 390,000; recombinant rTrxR1, NADPH fluorescence consumption, selenite substrate; Potency, µM (doses to about 114 µM), for inactives: at the top dose activity change, negative = inhibition, most hits filed as inhibitors; O89049; note: % is set by controls: 0 for no effect and ±100 for the full control effect; nearly all actives have a fitted effect of over 65% in size
#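 Rat TrxR1 (90 nM in the dispensed reagent) was pre-reduced with 400 uM NADPH for 5 min at room temperature, then incubated with compound for 15 min. After 400 uM selenite was added, NADPH fluorescence (Ex 340/Em 450 nm) was followed for 8 min.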
# TrxR1 substrate: is turned over as a substrate by rat TrxR1 | Potency, µM (series often up to 114 µM), for inactives: at the top dose activity change, negative = substrate turnover | hit rate 0.01% among 390,000 | purified TrxR1 substrate turnover, NADPH consumption readout | O89049 | AID 588456; note: % is set by controls: 0 for no effect and ±100 for the full control effect; nearly all actives have a fitted effect of over 50% in size
#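 Rat TrxR1, dispensed at 90 nM, was prereduced with 400 uM NADPH (final) for 5 min at ~22 deg C, then incubated with compound 15 min before 400 uM selenite. A first-read NADPH fluorescence drop versus no-compound background flagged substrates.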
# Nrf2 block: Nrf2 pathway inhibition; Potency, µM (titrated, usually from 46 µM), for the others: top-dose activity change, negative = inhibition, usual class: inhibitors; hit rate 2.1% among 360,000; A549 ARE-Fluc reporter, luciferase luminescence, 18-24 h; note: % is set by controls: 0 for no effect and ±100 for the full control effect; nearly all actives have a fitted effect of over 60% in size
#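 Nrf2 activity is the BugLite luminescence, read 15 min after reagent at room temperature, following CellTiter-Fluor cytotoxicity readout (30 min, 37C). Compound titrations were applied for 18-24 h to 5000 A549 ARE_Fluc cells/well in 5% FBS OPTI-MEM.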
# GALK inh: galactokinase (human) inhibition; P51570; Purified GALK, Kinase-Glo residual ATP luminescence; Potency, µM (doses to about 57.5 µM), inactives show at the top dose activity change, negative = inhibition, hits mostly inhibitors; hit rate 0.007% among 270,000; AID 1868; note: % is set by controls: 0 for no effect and ±100 for the full control effect
# Target sequence (P51570 whole entry, looked up): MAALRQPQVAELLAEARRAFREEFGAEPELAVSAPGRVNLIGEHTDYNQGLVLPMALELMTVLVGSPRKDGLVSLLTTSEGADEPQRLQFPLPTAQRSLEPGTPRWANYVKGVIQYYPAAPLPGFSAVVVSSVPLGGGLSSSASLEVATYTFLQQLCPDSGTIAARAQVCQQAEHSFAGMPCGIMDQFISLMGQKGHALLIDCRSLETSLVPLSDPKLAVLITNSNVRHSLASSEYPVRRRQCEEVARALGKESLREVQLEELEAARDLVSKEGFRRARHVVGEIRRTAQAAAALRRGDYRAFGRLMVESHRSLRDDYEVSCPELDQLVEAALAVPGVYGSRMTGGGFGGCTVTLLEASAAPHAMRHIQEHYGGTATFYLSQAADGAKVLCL
#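 GALK at 5 nM final was combined with compound, 35 uM ATP and 100 uM galactose in HEPES pH8.0 with MgCl2 and DTT. The reaction ran one hour at room temperature before luminescent ATP detection.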
# Starred values were filed as active, the others as inactive; ? = inconclusive; nt = not tested or not shown; [ ] = dose if it differs, or a comment. Calls come from the whole dose curve; as a rule, active = well fitted curve in the direction sought with a large enough effect; inconclusive = small, poorly fitted or top-dose-only effect, or another doubt; inactive = no such curve, though single readings can be large; an effect the other way counts as inactive or inconclusive. Potency is the fitted concentration of half-maximal effect.
SMILES,Nrf2 activator,A549 viability,rTrxR1 inhibitor,TrxR1 substrate,Nrf2 block,GALK inh
O=C(c1ccccc1)c1ccc2nc(Nc3cc(Cl)ccc3O)c3nncn3c2c1,2%,9%,28%,10%,13%,nt
O=C(c1ccc2c(c1)OCCO2)C1CCN(S(=O)(=O)c2ccccc2F)CC1,0%,-21%,22%,2%,13µM*,-1%
COC(=O)c1cccc(CN2C(=O)SC(Nc3ccc(Br)cc3)C2=O)c1 (centres undefined),4%,-3%,-4%,-2%,3%,nt
CC(C)(C)NC(=O)COc1ccc(CNc2ncn[nH]2)cc1,0%,1%,44%[57.1 µM],10%[57.1 µM],-7%,-1%
CSc1ccc(C(=O)C2CCCN(C(=O)CCn3cncn3)C2)cc1 (centres undefined),-1%,-2%,-12%,-9%,24%,-3%
S=C1NC2=C(CCCC2=C2SCCCS2)C(c2ccccc2)N1 (centres undefined),17%,14%,-49%,-13%[57.1 µM],2%,-1%
CCOC(=O)c1ccc(N2C(=O)c3[nH]nc(-c4ccc(C)cc4)c3C2c2cccc(F)c2)cc1 (centres undefined),0%,-18%,27%,-7%,21µM*,nt
CC(=O)NNc1nc(-c2ccccc2)c2cc(Cl)ccc2n1,-1%,nt,nt,nt,nt,nt
C/C(N)=C(/C#N)C(=O)CSc1nn(-c2ccc(Cl)cc2)c(=S)s1,7%,0%,-4%,-5%,-54%,13%
O=C(O)CCC/C=C\C[C@@H]1[C@@H](/C=C/[C@H](O)C2Cc3ccccc3C2)[C@@H](F)C[C@@H]1O,nt,nt,17%[57.1 µM],8%[57.1 µM],nt,nt
O=C(c1cc(C2CC2)nc2ccc(Br)cc12)N1N=C(C(F)F)CC1(O)C(F)F (centres undefined),-1%,?,13%,-2%,18µM*,0%
Cc1ccc(S(=O)(=O)N(C)c2ccc(C(=O)Nc3ccccn3)cc2)cc1,1%,-1%,8%,7%[57.1 µM],-2%,nt
Cc1ccc(C2(C)CC(C)(C)N(C(=O)CSc3nnc(C)s3)c3ccccc32)cc1 (centres undefined),-1%,?,17%,4%[57.1 µM],21µM*,1%
COc1ccc2cc(S(=O)(=O)N3CCCCC3)ccc2c1S(=O)(=O)N1CCCCC1,0%,-10%,0%,-8%,16µM*,0%
CCn1cc(C(=O)NCc2ccc3c(c2)OCO3)c(=O)c2cc(F)c(N3CCN(C(=O)c4ccco4)CC3)cc21,1%,?,7%[57.1 µM],49%[57.1 µM],16µM*,1%
O=C(C[n+]1ccncc1)c1cccc([N+](=O)[O-])c1,nt,nt,?,6%,nt,nt
O=C(c1ccncc1)N1CCN(c2cccc(C(F)(F)F)c2)CC1,0%,-1%,-4%,-6%,2%,5%
COc1ccc(C(=O)/C=C/C(=O)N(CC(=O)NC2CCCCC2)Cc2ccccc2)c(O)c1,3%,?,3.2µM*,8%,-27%,4%
O=C(Nc1ccc(Cl)c(Cl)c1)Nc1ccc(N2CCCC2)c(S(=O)(=O)Nc2ccccc2Cl)c1,0%,?,9%,1%,13µM*,-1%
CC(=O)Nc1cccc(NC(=O)c2cc(-c3cccnc3)nc3ccc(Br)cc23)c1,0%,?,-5%,-12%,12µM*,-1%
COc1ccc(-n2cc(C(=O)Oc3cc(C)cc(C)c3)c3ccccc3c2=O)cc1,0%,-5%,14%[57.1 µM],2%[57.1 µM],nt,nt
CCC(=O)N1CCc2cc(Br)cc(S(=O)(=O)N3CCC(C(=O)Nc4cccc(C)c4)CC3)c21,-1%,-8%,22%,-2%,8.2µM*,nt
COc1cccc(C(c2c(O)cc(C)n(Cc3ccco3)c2=O)N2CCC(C)CC2)c1 (centres undefined),-1%,-4%,-13%[57.1 µM],1%[57.1 µM],nt,nt
CN(CCO)c1cc(Sc2nc3ccccc3s2)c2nonc2c1[N+](=O)[O-],-2%,?,0.35µM*,-7%,nt,0%
N/C(=N\OC(=O)c1ccco1)c1ccccc1,18µM*,-15%,4%,5%,?,4%
SMILES,Nrf2 activator,A549 viability,rTrxR1 inhibitor,TrxR1 substrate,Nrf2 block,GALK inh
COc1ccc(C(=O)N(Cc2ccccc2)Cc2cccs2)c(O)c1,nt,-1%,nt,nt,10%,nt
COc1ccc(-c2nc3ccccc3c(=O)n2Cc2ccccc2)cc1OCc1ccc(NC(C)=O)cc1,nt,1%,nt,nt,7%,nt
C[N+]1(CC(=O)c2ccc(Cl)c(Cl)c2)CCOCC1,nt,nt,19%,3%,nt,nt
Cc1ccc(C2C3CSCC=C3C(C#N)=C(N)C2(C#N)C#N)cc1 (centres undefined),?,?,?,9%,15µM*,-2%
O=[N+]([O-])c1ccc(C[n+]2ccccc2)cc1,0%,0%,-1%,-6%,21µM*,nt
CCOc1ccc(NC(=S)NC(=O)/C=C/c2ccco2)cc1,22%,-9%,-8%[57.1 µM],10%[57.1 µM],-8%,-4%
CCOC(=O)C1=C(C)NC2=C(C(=O)c3ccccc32)C1c1ccc([N+](=O)[O-])o1 (centres undefined),14µM*,-15%,?,-10%[57.1 µM],1%,4%
C=C(CN(C)C)C(=O)c1ccc(OC2OC(COC(C)=O)C(OC(C)=O)C(OC(C)=O)C2OC(C)=O)cc1 (centres undefined),?,?,2.8µM*,9%[11.4 µM],?,nt
COC(=O)C1=C(C)NC(=O)/C1=C\c1cc(C)n(-c2cc(C)cc(C)c2)c1C,2%,?,-30%[57.1 µM],9%[57.1 µM],23µM*,0%
N#C/C(=C\c1ccc(O)c([N+](=O)[O-])c1)c1nc2ccccc2s1,8%,15µM*,1%[57.1 µM],-1%[57.1 µM],?,-9%
CCOC(=O)C1(C)Oc2ccccc2C(C(=O)OC)=C1C(=O)OC (centres undefined),?,-7%,32µM*,2%,11%,nt
O=c1c2ccccc2nc(N/N=C/c2c(O)ccc3ccccc23)n1O,5%,?,-24%,-16%,6.5µM*,1%
CC(=O)OCC(=O)C1(O)CCC2C3CC(C)C4=CC(=O)C=CC4(C)C3=CCC21C (centres undefined),3%,3%,-3%[2.29 µM],-5%[2.29 µM],2.1µM*,nt
Cc1cc2nn(-c3ccccc3)nc2cc1NC(=O)c1cccs1,7.1µM*,-17%,31%[57.1 µM],14%[57.1 µM],19%,4%
COc1cc2c(cc1OC)C(COc1ccc3c(C)cc(=O)oc3c1)N(C(=O)CC(C)C)CC2 (centres undefined),1%,-18%,9%,5%,-23%[9.27 µM],nt
c1coc(Cn2c(-c3ccco3)nc3ccccc32)c1,15%,1%,3.2µM*,27%,16%,0%
CCOC(=O)[C@H]1[C@H]2COc3ccc(C)cc3[C@@H]2N2C(=O)CN(Cc3ccco3)C(=O)[C@@]12C,0%,10%,56µM*,3%,8%,nt
CC(=O)Nc1ccc(NC(=O)c2cc([N+](=O)[O-])cc([N+](=O)[O-])c2)cc1,0%[9.22 µM],-1%,19%,3%,6%,6%
N#Cc1cccc(OC2=NS(=O)(=O)c3ccccc32)c1,nt,10%,nt,nt,11%,nt
Nc1nc(-c2ccccc2)c(CCCOc2ccc(NC(=O)CBr)cc2)c(=O)[nH]1,17%,-8%,45µM*,-5%,-3%,nt
COc1ccc(-c2cc3ccc(O)c(CN4CCN(CCO)CC4)c3oc2=O)cc1OC,8%,?,5%[57.1 µM],31%[57.1 µM],nt,nt
COc1cc(N(C)C)c(OC)cc1C=C1C=CC=C1,nt,nt,?,-13%,nt,nt
